About 1,400 (4.5%) of roughly 31,000 sequences were called active. Many of the other results were omitted from the sample, so actives are more common in it than they were. Unmarked numbers belong to inactive results.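 How the source made its calls: active means median seed-adjusted z-score above 1 or below -1; inactive means the rest.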

This test is described as follows: Novel Modifiers of Survival Motor Neuron (SMN) Protein: Gene Identification via Genome-wide siRNA Screen.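 Further: luminescence tracks full-length SMN protein made from the SMN2 reporter.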 Particulars: HEK293T SMN2-luciferase reporter, siRNA knockdown, 72 h; actives lie on both sides. The procedure, abridged:
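Each of three siRNAs per gene is reverse-transfected (1 pmol) into reporter HEK293T cells whose luciferase output tracks SMN protein level. After 72 h culture, ONE-Glo luminescence is control-normalized, log10-transformed and MAD-standardized; Common Seed Analysis deprioritizes seed-driven hits.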
On the technique in general: In a reporter assay the amount or activity of a reporter protein is the signal.
As for GAGGCUCGGUAAUCAAUGATT against DERL1, the median seed-adjusted z-score was 0.22.

As for CAAACGACCUUUGCCCAAATT against MED17, the median seed-adjusted z-score was -2.06 (active).

Turning to GAUUGAGAAUUCUAUUGUATT against UTP6, the median seed-adjusted z-score is -0.253.

Consider GGAAUACCUUAUUGAUGUATT against CST8, for which the median seed-adjusted z-score was -0.0126.

With GGAUCGAUUCUGAAUAUGATT against PAPSS1, the median seed-adjusted z-score was -0.648.

Consider GGAAUUCCGUAAAAGCAUUTT against HOXC13, for which the median seed-adjusted z-score was -0.318.

As to GAUCCGAGAUCAACACCUUTT against PIK3R3, the median seed-adjusted z-score was -1.88 (active).

On to GAACAGAUGUUUGAGACUUTT against GUCA1A, for which the median seed-adjusted z-score is 0.101.

As for CACCAGAUCUACCAGUUCATT against ADM, the median seed-adjusted z-score is 0.65.

For GAGCAGAUCUUUUUAUGCATT against ZNF664, the median seed-adjusted z-score is 1.08 (active).

Turning to GCGAAAUUUUGGAUAUCAATT against KIF23, the median seed-adjusted z-score was -0.449.

AGCCGACAGUGGUGCACUATT against PLA2G15: the median seed-adjusted z-score is 0.

As to CCAGCCCACUCAUCUCAUUTT against SNX30, the median seed-adjusted z-score was -0.157.

For GGAUGAUAUCAACUGCUAUTT against ACVR2A, the median seed-adjusted z-score was -0.22.

Consider GCCGUGCUGAAGGCUCUAATT against KCNE3, for which the median seed-adjusted z-score was -1.33 (active).

As to CUUGGAUACAGAUACGUUUTT against TLK1, the median seed-adjusted z-score was -0.0133.

As for CUUCAAAGGUGACAAGUAUTT against MMP24, the median seed-adjusted z-score is -1.28 (active).

For GCAGAAAACUCACCCGAGATT against PCDHB7, the median seed-adjusted z-score was 0.365.

As for GCCCUAAACCUGCCGGAAATT against EVX1, the median seed-adjusted z-score is 1 (active).

On to CCAUCGCUUUCAGCAGACATT against DLX6, for which the median seed-adjusted z-score is 0.0275.

With GUAACACCGUUGAAGCUAATT against E2F8, the median seed-adjusted z-score was 0.209.

With GGUGGUCUCUUUAUAAUGATT against PHAX, the median seed-adjusted z-score is -0.0716.

With AUGUACAAGUGUCAGCUAATT against VEGFC, the median seed-adjusted z-score is -0.41.

Turning to CGCCUCCAGUUUUAACUCUTT against POU2F3, the median seed-adjusted z-score is -1.53 (active).

As to GCAGCUCACUUAAGGCCUATT against VPS18, the median seed-adjusted z-score was 0.181.

Regarding GCAUUAGAAACUUACAAGATT against TROVE2, the median seed-adjusted z-score is 0.399.

For the sequence CGGUACUACCCAAACGUCATT against APOBEC3D, the median seed-adjusted z-score was -0.0215.

As to GCACCGUCUAUGUCACCAUTT against GAL3ST3, the median seed-adjusted z-score is -0.54.

As for GCAAAGGCACUGAAUCGAATT against MAP4K5, the median seed-adjusted z-score is -0.309.

As for GGAGAACCACAGUUGCUUUTT against IL17RA, the median seed-adjusted z-score is -1.29 (active).

On to CUGUUCUGCUUAUAUGGAATT against HNRPLL, for which the median seed-adjusted z-score is 0.

Consider GCCUCCAAAGGUUACAUUUTT against UBE2E1, for which the median seed-adjusted z-score was 0.888.

With CAACCAUCCCAUGUCUGUUTT against NMNAT2, the median seed-adjusted z-score was -1.58 (active).

For the sequence UCACAGACGAGGCAUUUAATT against FTCD, the median seed-adjusted z-score was -0.27.

As to ACUCUAUCCUUGCUUUGCATT against ZNF219, the median seed-adjusted z-score is 0.127.

As to GGUUGAAGCUUAUUGCAGATT against HARS2, the median seed-adjusted z-score is 0.

Regarding GGACAAAGUCCUAAAGAAATT against MGC21874, the median seed-adjusted z-score was -0.354.

With GCACUUAAGGAAUGACAGATT against CDY2A, the median seed-adjusted z-score was 0.75.

Take GGGAAGCCGCCUAUACCAATT against TK1: the median seed-adjusted z-score is -0.0562.

GAGUAGCAGGAAAAACGAATT against SNX13: the median seed-adjusted z-score was 0.253.

Take AUUCAUCUCAUAAACAAAATT against BATF2: the median seed-adjusted z-score was 0.714.

In the case of GAAAUUGCCUAUUACUCUUTT against SLC19A2, the median seed-adjusted z-score was -0.679.

On to GACCCUAAGCAGUAUAAGATT against CHSY3, for which the median seed-adjusted z-score was -0.113.

On to GUGUGAGGGUUGAACUCAATT against EGLN1, for which the median seed-adjusted z-score was 2.05 (active).

In the case of GCUACAUCGAGGACCUUAATT against SERPINB1, the median seed-adjusted z-score is 0.734.

Consider GGAGUACCGGCUAACAAUATT against MORC4, for which the median seed-adjusted z-score is 0.13.

For the sequence GAUCAAUUACGAAAUCUCATT against MED30, the median seed-adjusted z-score is -2.06 (active).

As to CAGAUGUGGUGAUGCGUGATT against DMBX1, the median seed-adjusted z-score is -0.207.

CCAUCCUGGAAAUACCCUATT against SERPINA12: the median seed-adjusted z-score is -0.382.

For the sequence CAAGAAUCAUUAAUACAAATT against CCL2, the median seed-adjusted z-score was 0.651.

Turning to GAACCUACAUCAUCAGUAUTT against GJA1, the median seed-adjusted z-score is 0.348.

Take AGAGAAUCCAGGAUCAGAATT against CHIT1: the median seed-adjusted z-score is -0.578.

On to AAAUCUUCUUUCGACAACATT against RAB37, for which the median seed-adjusted z-score is 0.0678.

Regarding GCUCCUGGAGUUAAGCUUATT against SPINK2, the median seed-adjusted z-score was -0.431.

GAACGAGCUGGAUCCAUUATT against ARSF: the median seed-adjusted z-score was 0.111.

For the sequence GCGAAUUCAUAAGUCCAUUTT against MTMR9, the median seed-adjusted z-score was 0.133.

As to CAAGGAGAGGCAUAACGUATT against DNASE1L3, the median seed-adjusted z-score is 0.0678.

For the sequence GGAACGAGGCAGAUAUGGATT against NMNAT2, the median seed-adjusted z-score was -1.58 (active).

Take GCUUCCAACUGCUUAUAUATT against TP53RK: the median seed-adjusted z-score is 0.

GCCUCAGAAUUUAAUCAAATT against ALB: the median seed-adjusted z-score was -0.153.

As for GCUCGGUGGAAAAACGUGATT against SCN3A, the median seed-adjusted z-score is -0.0556.

With GCUUGGAGGAUUUCAUGGATT against POFUT1, the median seed-adjusted z-score was 0.

On to GCUCGGUGGUUGAUAAUCATT against SLC22A10, for which the median seed-adjusted z-score was -0.0897.

On to GCAUAUACCAUCGCUGUAATT against SUPT16H, for which the median seed-adjusted z-score was 1.2 (active).

For the sequence AUACGGCUCUAACAGAUUATT against DBI, the median seed-adjusted z-score was 0.0661.

In the case of GCAUUACAGUCUGAAUUGATT against PTPDC1, the median seed-adjusted z-score was -0.191.

For the sequence AGAUUGAAAUCGACUUUGATT against BRD4, the median seed-adjusted z-score is 1.13 (active).

As to ACAUCUAUUUGUGACCUUATT against NHLH2, the median seed-adjusted z-score is 0.

For the sequence GGAUUAGUGAUUAUAUGGATT against NPAS3, the median seed-adjusted z-score is -0.0316.

Regarding GGCUUUCAUUGAGCAGGAATT against ATP6V1E2, the median seed-adjusted z-score is -0.162.

For GCAUCGCCCUGAUGAGUAATT against ADCY7, the median seed-adjusted z-score was -0.0202.

In the case of GGGUUCACCUCAGAGAGCATT against DPF3, the median seed-adjusted z-score was 0.242.

Turning to CCUGAAUCCUUAGACUUAATT against PROX1, the median seed-adjusted z-score is -0.372.

Take CCUCCUUGUUAGUGUCUUUTT against CLEC11A: the median seed-adjusted z-score is -1.1 (active).

Turning to AGCUCAUAGCUGACCCAGATT against ZC3H3, the median seed-adjusted z-score was -0.622.

Regarding GCAAGUUGGAAGACCGGAATT against XPO5, the median seed-adjusted z-score is -0.031.

CAAUGUUACCAAAACCGAATT against ACVR1C: the median seed-adjusted z-score was -0.0005.

In the case of GGUCCGCUACUACCACCAATT against FUT4, the median seed-adjusted z-score is -0.24.

In the case of GGUUGUUGGUUGGACUGUUTT against GDE1, the median seed-adjusted z-score was -0.256.

On to CGCUGUUCAAUGAACUAUATT against GBA2, for which the median seed-adjusted z-score is 0.143.

Turning to UGACAGUGACGGAUGCUAATT against OPLAH, the median seed-adjusted z-score is -0.233.

For the sequence AAACUUGCCUGAGUACAAATT against KCNH3, the median seed-adjusted z-score was -0.509.

With CUACGACUUUUCCAAUAUATT against SLC6A4, the median seed-adjusted z-score was 1.43 (active).

On to GCUACUAUGCUGAAGAUCATT against CDH18, for which the median seed-adjusted z-score was 0.21.

For GAAUUGGCCGUUGGGCUUATT against COX8A, the median seed-adjusted z-score is -0.0749.

Regarding AAUCGAUCCUCAAUCCUUATT against ZNF676, the median seed-adjusted z-score was -0.499.

On to GCACCUUCCUGCUAAGAUUTT against STAT3, for which the median seed-adjusted z-score is 0.

As to UGACCCAGAUUAUCGCCGATT against POLR2I, the median seed-adjusted z-score is -3.27 (active).

For the sequence GGACCAGUCUGCCUAUGUATT against NXF5, the median seed-adjusted z-score was -0.396.

On to CGACGGUGGAAGACACCUATT against DIRAS2, for which the median seed-adjusted z-score is -1.25 (active).

Regarding GGGAUUGAGUUAAAACUAUTT against SOX7, the median seed-adjusted z-score is -0.387.

With CCUUGACCAUGAAAAAGAATT against ZNF704, the median seed-adjusted z-score was -0.15.

On to UCUUCUCCCUGAUAAAGUATT against SLC6A13, for which the median seed-adjusted z-score is 0.267.

As for GCUCAAAGGUCUCACCUGCTT against SLC35A2, the median seed-adjusted z-score is 1.06 (active).

Regarding GAACUUUGUUACUAUCGAATT against PCDH9, the median seed-adjusted z-score was 0.165.

For the sequence CAGACUCUCCGAUCUCUGATT against NRIP3, the median seed-adjusted z-score is -0.699.

Take ACAACAUCAUGAUCCGAGATT against PIK3CD: the median seed-adjusted z-score was 0.00831.

In the case of CGUCAUCUUUGCGAAGAUUTT against EHD2, the median seed-adjusted z-score was 0.0989.

For the sequence UCGAUAUUCUAAGAUCACATT against UBE2D3, the median seed-adjusted z-score is 1.62 (active).

Regarding UGGUGUCAGUGGAUCGCUATT against GPR101, the median seed-adjusted z-score was -0.265.

Take GGUCUAAAGGUGGAGAUAATT against EIF2C2: the median seed-adjusted z-score is -0.183.

With GACUGUAUCCAAACGAAUUTT against SLITRK2, the median seed-adjusted z-score is -0.246.

For GGAUACUCUUCCUAUUCAATT against OMA1, the median seed-adjusted z-score is 0.

Turning to GACAAGACGUGGUCAAGAATT against BCL2L13, the median seed-adjusted z-score is 0.311.

Turning to GCACUGGAGAAGUAUGUGATT against ALOX12B, the median seed-adjusted z-score was 0.0071.

Regarding GACUGACGAUGACACGGAATT against KPNA6, the median seed-adjusted z-score was -1.54 (active).

In the case of GGCUGUUGGUAACCUGAGATT against TF, the median seed-adjusted z-score is 0.192.

As to GGACUUGGAUUAUGAACUATT against COL6A3, the median seed-adjusted z-score is 0.341.

These data come from PubChem BioAssay AID1347426 (Functional Genomics Laboratory (NCATS/FGL), 2020).
